According to PubChem BioAssay (Tox21):
Inconclusive results are not listed. Calls of active or inactive are those of the source. Unless noted, calls follow the shape of the dose curve; as a rule, active = well fitted curve in the direction sought with a large enough effect in the repeat runs; inconclusive = weak or mixed curves; inactive = no such curve, though single readings can be large; an effect the other way counts as inactive or inconclusive.

Tests used:
[1] = qHTS assay to identify small molecule agonists of the peroxisome proliferator-activated receptor delta (PPARd) signaling pathway - cell viability counter screen (AID 743211); also: % is scaled to controls: 0 for no effect and ±100 for the full control effect; nearly all actives have a fitted effect of over 55% in size
In short: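 PPARd-bla HEK293H cells (3000/well) were pre-incubated 5 h at 37 C, then exposed to compound for 17 h at 37 C. After 2 h with LiveBLAzer substrate, CellTiter-Glo was added to the same wells; luminescence read after 30 min at room temperature.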

[2] = target: Peroxisome proliferator-activated receptor delta (Homo sapiens) (UniProt Q03181); test: qHTS assay to identify small molecule agonists of the peroxisome proliferator-activated receptor delta (PPARd) signaling pathway (AID 743212; calls by dose curve; also: % is scaled to controls: 0 for no effect and ±100 for the full control effect)
In short: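 Cells expressing a UAS-driven beta-lactamase reporter (PPARd-bla HEK293H) were given test compounds after a 5 h settle and kept at 37 C. Reporter activity was then measured as FRET fluorescence using LiveBLAzer B/G substrate.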

[3] = qHTS assay to identify small molecule antagonists of the peroxisome proliferator-activated receptor delta (PPARd) signaling pathway - cell viability counter screen (AID 743213); also: % is scaled to controls: 0 for no effect and ±100 for the full control effect; nearly all actives have a fitted effect of over 50% in size
In short: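 Viability counter-screen, qHTS format: PPARd-bla HEK293H, L165041 300 nM final, 17 h compound exposure at 37 C, CellTiter-Glo luminescence after 30 min RT.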

[4] = target: Peroxisome proliferator-activated receptor delta (Homo sapiens) (UniProt Q03181); test: qHTS assay to identify small molecule antagonists of the peroxisome proliferator-activated receptor delta (PPARd) signaling pathway (AID 743215; active = well fitted inhibition curve with a large enough effect in the signal ratio in the repeat runs, not every such curve was filed as active; the % refers to the signal ratio;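 also: cells stimulated with agonist L165041 at 300 nM final during compound exposure; series mostly up to about 62 µM; % is scaled to controls: 0 for no effect and ±100 for the full control effect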)
In short: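 HEK293H GeneBLAzer PPARd UAS-bla reporter cells; cpd + L165041 300 nM final, 17 h 37 C; LiveBLAzer B/G FRET substrate 2 h RT; fluorescence intensity read-out. Antagonist mode.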

[5] = target: Bile acid receptor (Homo sapiens) (UniProt Q96RI1); test: qHTS assay to identify small molecule antagonists of the farnesoid-X-receptor (FXR) signaling pathway (AID 743217; active = well fitted inhibition curve with a large enough effect in the signal ratio in the repeat runs, not every such curve was filed as active; the % refers to the signal ratio; also: % is scaled to controls: 0 for no effect and ±100 for the full control effect)
In short: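 Read-out: beta-lactamase FRET fluorescence (LiveBLAzer B/G substrate, 2 h, room temperature) in GeneBLAzer FXR-UAS-bla HEK 293T cells. Compounds were co-dosed with 50 uM chenodeoxycholic acid (final) and incubated 16 h at 37 °C.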

[6] = qHTS assay to identify small molecule agonists of the farnesoid-X-receptor (FXR) signaling pathway - cell viability counter screen (AID 743218); also: % is scaled to controls: 0 for no effect and ±100 for the full control effect; nearly all actives have a fitted effect of over 45% in size
In short: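 Luminescence from CellTiter-Glo, read after 30 min at RT, reports viability of GeneBLAzer FXR-UAS-bla HEK 293T cells treated 16 h with compounds in the wells used for the beta-lactamase reporter.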

[7] = target: Bile acid receptor (Homo sapiens) (UniProt Q96RI1); test: qHTS assay to identify small molecule agonists of the farnesoid-X-receptor (FXR) signaling pathway (AID 743220; active = well fitted activation curve with a large enough effect in the signal ratio in the repeat runs, not every such curve was filed as active; the % refers to the signal ratio; also: % is scaled to controls: 0 for no effect and ±100 for the full control effect)
In short: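 FXR-UAS-bla HEK 293T cells carrying a UAS-driven beta-lactamase reporter were plated for 5 h at 37C/5% CO2, then exposed to DMSO-dissolved Tox21 10K compounds for 16 h at 37C. A LiveBLAzer B/G FRET substrate was loaded for 2 h at room temperature before fluorescence reading.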

[8] = qHTS assay to identify small molecule antagonists of the farnesoid-X-receptor (FXR) signaling pathway - cell viability counter screen (AID 743221; active = well fitted cell-killing curve with a large enough effect in the repeat runs, not every such curve was filed as active; also: % is scaled to controls: 0 for no effect and ±100 for the full control effect; nearly all actives have a fitted effect of over 50% in size)
In short: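 GeneBLAzer FXR-UAS-bla HEK 293T cells, compound plus chenodeoxycholic acid (50 uM final), 16 h at 37 C. CellTiter-Glo added to the same wells after the beta-lactamase read; luminescence read after 30 min at room temperature as viability.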

[9] = target: Vitamin D3 receptor (Homo sapiens) (UniProt P11473); test: qHTS assay to identify small molecule agonists of the vitamin D receptor (VDR) signaling pathway (AID 743222; calls by dose curve; also: % is scaled to controls: 0 for no effect and ±100 for the full control effect)
In short: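 Beta-lactamase reporter readout (LiveBLAzer B/G FRET, 2 h RT) in VDR-bla cells after 16 h compound treatment at 37C, 5% CO2; cells pre-incubated 4 h before pin transfer of DMSO solutions.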

[10] = target: Vitamin D3 receptor (Homo sapiens) (UniProt P11473); test: qHTS assay to identify small molecule antagonists of the vitamin D receptor (VDR) signaling pathway (AID 743223; active = well fitted inhibition curve with a large enough effect in the signal ratio in the repeat runs, not every such curve was filed as active; the % refers to the signal ratio; also: % is scaled to controls: 0 for no effect and ±100 for the full control effect)
In short: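 VDR-bla cells were treated with compound plus 3 nM final 1alpha,25-dihydroxyvitamin D3 for 16 h at 37C. Beta-lactamase reporter read by B/G FRET substrate fluorescence after 2 h at room temperature. qHTS format.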

[11] = qHTS assay to identify small molecule agonists of the vitamin D receptor (VDR) signaling pathway - cell viability counter screen (AID 743224); also: series mostly up to about 63 µM; % is scaled to controls: 0 for no effect and ±100 for the full control effect; nearly all actives have a fitted effect of over 50% in size
In short: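 Cytotoxicity counter screen: VDR-bla cells, 16 h compound exposure at 37C, 5% CO2; CellTiter-Glo luminescence, 30 min RT, same wells as bla read.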

[12] = qHTS assay to identify small molecule antagonists of the vitamin D receptor (VDR) signaling pathway - cell viability counter screen (AID 743225); also: % is scaled to controls: 0 for no effect and ±100 for the full control effect; nearly all actives have a fitted effect of over 50% in size
In short: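 VDR-UAS-bla HEK 293T cells were plated and incubated 4 h at 37C, then dosed with compound plus 3 nM (final) 1-alpha,25-dihydroxyvitamin D3 for 16 h. After the 2 h beta-lactamase read, viability in the same wells was read as CellTiter-Glo luminescence after 30 min at room temperature.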

[13] = qHTS assay to identify small molecule agonists of the NFkB signaling pathway (AID 1159509; active = well fitted curve in the direction sought with a large enough effect in the signal ratio in the repeat runs, not every such curve was filed as active; the % refers to the signal ratio)
In short: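 Agonist activity was read as beta-lactamase-driven FRET change (460 and 530 nm emission, 405 nm excitation) following 1.5 hr substrate loading at room temperature. Beforehand, ME-180 NFkB-bla reporter cells were treated with compounds for 5 hr at 37 C.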

[14] = qHTS assay to identify small molecule agonists of the NFkB signaling pathway - cell viability counter screen (AID 1159515; calls by dose curve; also: series mostly up to about 61 µM; % is scaled to controls: 0 for no effect and ±100 for the full control effect; nearly all actives have a fitted effect of over 55% in size)
In short: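 ME-180 NFkB-bla cells, 2,000/well; overnight attach; compound 5 hr, 37 C/5% CO2; LiveBLAzer substrate 1.5 hr RT; then CellTiter-Glo in same wells, 30 min RT, luminescence read.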

[15] = qHTS assay to identify small molecule agonists of the endoplasmic reticulum stress response signaling pathway (AID 1159516; active = well fitted activation curve with a large enough effect in the signal ratio in the repeat runs, not every such curve was filed as active; the % refers to the signal ratio; also: % is scaled to controls: 0 for no effect and ±100 for the full control effect)
In short: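 HeLa ESRE-bla reporter line; cpd 5 h, 37 C/5% CO2; LiveBLAzer B/G FRET substrate 2 h RT; ex 405, em 460/530 nm.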

[16] = qHTS assay to identify small molecule agonists of the endoplasmic reticulum stress response signaling pathway - cell viability counter screen (AID 1159517; calls by dose curve)
In short: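 Cpd-treated ESRE-bla HeLa (5 hr, 37 C) → LiveBLAzer 2 hr RT → CellTiter-Glo 30 min RT → luminescence.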

[17] = qHTS assay to identify small molecule antagonists of the retinoid-related orphan receptor gamma (ROR-gamma) signaling pathway - cell viability counter screen (AID 1159520)
In short: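 Tet-on ROR gamma CHO cells (1,000/well) were plated 4 hr, given compounds in DMSO for 2 hr at 37 C, then induced with 1 uM final doxycycline for 16 hr. Viability was read as ATP by CellTiter-Glo luminescence after 30 min.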

[18] = target: Nuclear receptor ROR-gamma (Homo sapiens) (UniProt P51449); test: qHTS assay to identify small molecule antagonists of the retinoid-related orphan receptor gamma (ROR-gamma) signaling pathway (AID 1159521)
In short: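 Tet-on ROR-gamma CHO cells with ROR response element-luciferase reporter; compounds added 2 hr before 1 uM doxycycline induction, then 16 hr at 37 C. Antagonism scored as decreased ONE-Glo luminescence.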

[19] = qHTS assay to identify small molecule agonists of the AP-1 signaling pathway (AID 1159526; calls by dose curve; also: % is scaled to controls: 0 for no effect and ±100 for the full control effect)
[20] = qHTS assay to identify small molecule agonists of the AP-1 signaling pathway - cell viability counter screen (AID 1159525; calls by dose curve; also: nearly all actives have a fitted effect of over 55% in size)
In short: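 Each titration point was normalised to DMSO and tetra n-octyl ammonium bromide controls. The read was Cell Titer Glo luminescence after 30 min at RT, following 5 h compound exposure of ME-180 AP-1-bla cells at 37 °C.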

Sequence of Bile acid receptor (Homo sapiens) (Q96RI1 whole entry, looked up): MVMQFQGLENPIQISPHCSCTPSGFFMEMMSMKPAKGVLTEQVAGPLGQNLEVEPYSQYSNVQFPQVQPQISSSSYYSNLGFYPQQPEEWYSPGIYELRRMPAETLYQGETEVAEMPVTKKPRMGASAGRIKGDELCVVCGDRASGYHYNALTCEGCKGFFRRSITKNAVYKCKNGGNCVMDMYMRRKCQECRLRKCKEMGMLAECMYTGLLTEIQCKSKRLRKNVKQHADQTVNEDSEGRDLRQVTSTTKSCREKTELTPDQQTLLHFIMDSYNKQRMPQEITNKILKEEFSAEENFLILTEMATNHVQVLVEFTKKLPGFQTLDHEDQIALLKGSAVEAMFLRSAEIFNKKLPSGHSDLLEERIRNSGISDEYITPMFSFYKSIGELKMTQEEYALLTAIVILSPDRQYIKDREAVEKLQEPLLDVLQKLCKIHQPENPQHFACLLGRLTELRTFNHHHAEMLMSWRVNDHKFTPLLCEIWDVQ
Sequence of Vitamin D3 receptor (Homo sapiens) (P11473 whole entry, looked up): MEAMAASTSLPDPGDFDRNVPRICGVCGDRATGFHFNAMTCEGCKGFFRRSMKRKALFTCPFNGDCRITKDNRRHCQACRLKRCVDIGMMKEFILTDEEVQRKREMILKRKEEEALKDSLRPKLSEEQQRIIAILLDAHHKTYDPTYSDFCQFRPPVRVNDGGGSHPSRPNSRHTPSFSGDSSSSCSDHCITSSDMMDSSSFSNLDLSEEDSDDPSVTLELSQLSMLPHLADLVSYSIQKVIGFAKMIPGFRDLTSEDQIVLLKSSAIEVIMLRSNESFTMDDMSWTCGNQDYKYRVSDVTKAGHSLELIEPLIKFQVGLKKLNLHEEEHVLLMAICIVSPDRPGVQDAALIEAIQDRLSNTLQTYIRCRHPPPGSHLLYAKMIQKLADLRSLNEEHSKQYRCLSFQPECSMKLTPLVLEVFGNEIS
Sequence of Peroxisome proliferator-activated receptor delta (Homo sapiens) (Q03181 whole entry, looked up): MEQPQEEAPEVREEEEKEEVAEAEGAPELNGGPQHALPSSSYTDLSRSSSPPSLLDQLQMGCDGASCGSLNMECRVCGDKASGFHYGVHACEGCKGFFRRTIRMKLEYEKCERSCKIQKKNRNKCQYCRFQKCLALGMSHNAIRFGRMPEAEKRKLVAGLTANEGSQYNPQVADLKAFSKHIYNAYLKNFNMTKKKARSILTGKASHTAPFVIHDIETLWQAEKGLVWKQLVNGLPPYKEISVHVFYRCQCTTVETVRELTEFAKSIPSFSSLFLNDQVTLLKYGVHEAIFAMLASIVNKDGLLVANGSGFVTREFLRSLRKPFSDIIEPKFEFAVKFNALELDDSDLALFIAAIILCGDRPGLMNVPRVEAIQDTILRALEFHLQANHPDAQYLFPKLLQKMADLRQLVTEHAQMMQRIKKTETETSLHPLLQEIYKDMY

N#CCCOCCOCCC#N
inactive: outcome [1] | outcome [2] | outcome [3] | outcome [4] | outcome [5] | Potency [6] | outcome [7] | outcome [8] | outcome [9] | outcome [10] | outcome [11] | outcome [12] | outcome [13] | outcome [14] | outcome [15] | outcome [16] | outcome [17] | outcome [18] | outcome [19]

C=C(C)C(=O)OC1CC(C)CC(C)(C)C1 (stereo not given)
inactive: outcome [1] | outcome [2] | outcome [4] | outcome [5] | Potency [6] | outcome [8] | outcome [9] | outcome [10] | outcome [11] | outcome [12] | outcome [13] | outcome [14] | outcome [15] | outcome [16] | outcome [17] | outcome [18] | outcome [20] | outcome [19]

CC(=O)OC(C(=O)c1ccccc1)c1ccccc1 (stereo not given)
inactive: outcome [1] | outcome [2] | outcome [3] | outcome [5] | Potency [6] | outcome [7] | outcome [8] | outcome [11] | outcome [12] | outcome [13] | outcome [14] | outcome [15] | outcome [16] | outcome [17] | outcome [18] | outcome [20] | outcome [19]

O=C(O)c1ccccc1C(=O)OCc1ccccc1
inactive: outcome [1] | outcome [2] | outcome [3] | outcome [4] | outcome [5] | Potency [6] | outcome [11] | outcome [12] | outcome [13] | outcome [14] | outcome [15] | outcome [16] | outcome [17] | outcome [18] | outcome [19]

C=C[C@@H](C)CCC=C(C)C
inactive: outcome [1] | outcome [2] | outcome [3] | outcome [4] | outcome [8] | outcome [9] | outcome [10] | outcome [11] | outcome [13] | outcome [14] | outcome [15] | outcome [16] | outcome [17] | outcome [20] | outcome [19]

O=C1CC[C@H](C(=O)N2CCCCC2)N1
inactive: outcome [1] | outcome [2] | outcome [3] | Potency [6] | outcome [8] | outcome [11] | outcome [12] | outcome [13] | outcome [14] | outcome [15] | outcome [16] | outcome [17] | outcome [18] | outcome [20] | outcome [19]

Cc1c(C(C)C)c(=O)n(-c2ccccc2)n1C
inactive: outcome [1] | Potency [6] | outcome [8] | outcome [9] | outcome [10] | outcome [11] | outcome [13] | outcome [14] | outcome [15] | outcome [16] | outcome [17] | outcome [18] | outcome [19]

CC(C)C(=O)c1ccccc1
inactive: outcome [1] | outcome [2] | outcome [3] | outcome [4] | outcome [11] | outcome [12] | outcome [13] | outcome [14] | outcome [15] | outcome [16] | outcome [17] | outcome [18] | outcome [20] | outcome [19]

O=C(Nc1cccc(C2=NCCN2)c1)Nc1cccc(C2=NCCN2)c1
inactive: outcome [2] | outcome [3] | outcome [4] | Potency [6] | outcome [8] | outcome [11] | outcome [13] | outcome [14] | outcome [15] | outcome [16] | activity, negative = cytotoxicity [17] 4.97% [at 19 µM] | activity change, negative = inhibition [18] -4.66% [at 19 µM] | viability change, negative = cytotoxic [20] 3.95% [at 15.8 µM] | activation [19] -8.47% [at 15.8 µM]

C=CCOC(=O)c1ccc(C(=O)OCC=C)c(C(=O)OCC=C)c1
inactive: outcome [1] | outcome [2] | outcome [3] | outcome [4] | Potency [6] | outcome [8] | outcome [9] | outcome [10] | outcome [11] | outcome [12] | outcome [13] | outcome [14] | outcome [15] | outcome [16] | outcome [17] | outcome [20] | outcome [19]

CCOC(=O)CCCCCCCCC(=O)OCC
inactive: outcome [1] | outcome [3] | Potency [6] | outcome [8] | outcome [9] | outcome [11] | outcome [12] | outcome [13] | outcome [14] | outcome [15] | outcome [16] | outcome [17] | outcome [18] | outcome [20] | outcome [19]

O=C(Oc1ccccc1C(=O)O)c1ccccc1O
inactive: outcome [1] | outcome [2] | outcome [3] | outcome [4] | outcome [5] | Potency [6] | outcome [7] | outcome [8] | outcome [9] | outcome [10] | outcome [11] | outcome [12] | outcome [13] | outcome [14] | outcome [15] | outcome [16] | outcome [17] | outcome [20] | outcome [19]

CCC(C)(C)C1CCC(=O)CC1
inactive: outcome [1] | outcome [2] | outcome [3] | outcome [4] | Potency [6] | outcome [8] | outcome [9] | outcome [10] | outcome [11] | outcome [12] | outcome [13] | outcome [14] | outcome [15] | outcome [16] | outcome [17] | outcome [18] | outcome [19]

Cc1ccc(S(=O)(=O)NC(=O)NC2CCCCCCC2)cc1
inactive: outcome [1] | outcome [3] | Potency [6] | outcome [8] | outcome [9] | outcome [10] | outcome [11] | outcome [12] | outcome [13] | outcome [14] | outcome [15] | outcome [16] | outcome [17] | outcome [18] | outcome [20] | outcome [19]

C[N+](C)(C)CC(O)CCl (stereo not given)
inactive: outcome [1] | outcome [2] | outcome [3] | Potency [6] | outcome [8] | outcome [9] | outcome [10] | outcome [11] | outcome [12] | outcome [13] | outcome [14] | outcome [15] | outcome [16] | outcome [17] | outcome [18] | outcome [20] | outcome [19]

COCC(=O)Nc1c(I)c(C(=O)NCC(O)CO)c(I)c(C(=O)N(C)CC(O)CO)c1I (stereo not given)
inactive: outcome [1] | outcome [2] | outcome [3] | outcome [4] | Potency [6] | outcome [8] | outcome [11] | outcome [12] | outcome [13] | outcome [14] | outcome [15] | outcome [17] | outcome [18] | outcome [20] | outcome [19]

C/C=C(\C)C(=O)OCC/C=C\CC
inactive: outcome [1] | outcome [2] | outcome [3] | outcome [4] | outcome [5] | Potency [6] | outcome [7] | outcome [8] | outcome [9] | outcome [10] | outcome [11] | outcome [12] | outcome [13] | outcome [14] | outcome [15] | outcome [17] | outcome [18] | outcome [20] | outcome [19]
